Sampled rows, rich in hits. Any-hit rate of the full collection: about 2.6%.
PHOSPHO1 inh: blocks human PHOSPHO1 phosphatase activity | 290,000 tested, 1.1% active | recombinant PHOSPHO1, absorbance phosphatase assay | Q8TCT1 | inhibition, % at 13.3 µM | AID 1565; in the data active = inhibition above about 60%
Target sequence (Q8TCT1 whole entry, looked up): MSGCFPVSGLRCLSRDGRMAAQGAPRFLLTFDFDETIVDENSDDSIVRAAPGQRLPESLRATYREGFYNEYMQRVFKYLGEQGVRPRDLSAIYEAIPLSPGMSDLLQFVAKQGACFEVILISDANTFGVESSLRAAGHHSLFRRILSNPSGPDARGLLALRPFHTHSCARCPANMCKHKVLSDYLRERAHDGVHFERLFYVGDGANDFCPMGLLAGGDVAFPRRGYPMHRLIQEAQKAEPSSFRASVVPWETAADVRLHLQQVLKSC
PABP1 MLLE inh: inhibitors of microRNA-mediated deadenylation, human PABP1 MLLE binding. P11940. GST-MLLE / FITC-PAM2 fluorescence polarization. inhibition, % at 20 µM. 360,000 tested, 0.36% active. AID 588489; in the data active = inhibition above about 35%, passing the limit was not always enough;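 note: plate controls were DMSO wells with GST-MLLE for no effect and wells lacking GST-MLLE protein for full effect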
eIF4H inh: inhibitors of RNA binding by human eIF4H. Q15056. eIF4H fluorescence polarization binding assay. inhibition, % at 35 µM. 290,000 tested, 0.94% active. AID 2012;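 note: calls also rest on retests at 20 µM and on dose response follow-up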
CRFBP-R2 block: CRF-BP/CRF-R2 complex antagonism. HEK293 CRF-R2/CRF-BP, CRF-induced calcium fluorescence. 350,000 tested, 0.59% active. inhibition, % at 11.8 µM;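 active = inhibition of the ligand-induced calcium signal above about 50% at the single tested concentration, limit read from the data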
PABP FP inh: PABP-poly(A) binding inhibition | inhibition, % at 35 µM | P11940 | AID 2014 | 290,000 tested, 1% active | PABP-poly(A) RNA binding, fluorescence polarization;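 note: calls also rest on retests at 20 µM and on dose response follow-up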
* hit, by the source's call; ? = inconclusive; nt = not tested or not shown; + = active, no number. Unless noted, the rule behind the calls is not given here.

SMILES	PHOSPHO1 inh	PABP1 MLLE inh	eIF4H inh	CRFBP-R2 block	PABP FP inh
CCCCn1c(CCn2nc(C)c(Br)c2C)n[nH]c1=S	89.8*	-1.2	1.9	-8.9	1.7
COc1cc2c(cc1OC)CN(C(=O)COc1ccc(C#N)cc1)CC2	17.3	12.8	6.8*	-6.0	64.0*
O=C1NN(c2ccccc2)C(=O)/C1=C\c1ccc(-c2cc([N+](=O)[O-])ccc2O)o1	16.8	-16.1	92.0*	-87.8	17.9*
CCc1ccc2c(c1)NC(=O)C2(C)Cc1ccc(Cl)s1 (stereo not drawn)	nt	12.8	nt	nt	nt
Cc1ccsc1C=Nc1ccc(O)cc1	10.2	21.6	51.1*	-21.9	28.2
COc1ccc(NC(=O)C2Cc3c(-c4ccc5c(c4)OCO5)ccnc3O2)cc1 (stereo not drawn)	nt	-3.4	nt	nt	nt
O=C(CSC1=NCCS1)NC(NC(=O)CSC1=NCCS1)c1ccccc1	31.7	20.7	-6.1	-35.4	29.8
CCOc1cccc(C2C(C(=O)c3ccc(C)o3)=C(O)C(=O)N2Cc2ccncc2)c1 (stereo not drawn)	-36.3	4.8	11.7	-3.7	2.3
O=C(CSc1nc2c(c(=O)n1-c1ccc(F)cc1)SCC2)NCc1ccco1	42.3	44.7*	2.2	-5.0	8.5
COc1ccc(/C=C(/NC(=O)c2ccc(C)cc2)C(=O)NCc2ccncc2)cc1	69.7*	4.9	nt	-3.5	nt
CCOc1ccc(C(=O)NCC(=O)OCC(=O)N(C)CC(=O)Nc2ccccc2CC)cc1OCC	nt	3.5	nt	-9.1	nt
Clc1cccc(-c2nnc(SC/C=C/c3ccccc3)n2Cc2ccco2)c1	21.4	-95.2	-3.0	59.9*	-5.8
COc1ccc(C(=O)NC(=S)Nc2ccc3c4c(cccc24)CC3)cc1OC	-9.3	12.1	12.1*	-16.4	63.7*
CC1=CN(S(=O)(=O)c2ccc(C)cc2)C[C@@H]2[C@H]3CC[C@H](C3)[C@H]12	nt	2.6	nt	0.9	nt
CCc1ccc(CN(Cc2cccnc2)C(=O)/C=C/c2ccc(OC)cc2)cc1	8.0	-122.3	-26.6	-0.5	-16.9
CCN(CC)C1Oc2cc3c(cc2C(c2cccc(OC)c2O)C1C)OCO3 (stereo not drawn)	nt	-0.5	nt	120.4*	nt
CC(=O)Nc1ccc(NC(=O)C(C)n2nc(C)c([N+](=O)[O-])c2C)cc1 (stereo not drawn)	38.9	-1.5	-4.1	0.6	-5.6
c1ccc(COc2ncnc3c2ncn3CCCNCC(c2ccccc2)c2ccccc2)cc1	nt	-7.5	nt	-8.9	nt
COc1ccc(/C=C/C(=O)NC(=S)Nc2ccc(S(=O)(=O)Nc3nccnc3OC)cc2)cc1	-12.0	38.2*	-2.7	16.8	-5.7
CCOC(=O)N1CCN(S(=O)(=O)c2ccc(C(=O)N(CCCN(C)C)c3nc4ccc(Cl)cc4s3)cc2)CC1	62.8*	-5.8	0.0	-13.8	-8.5
CCCn1cnc2sc(C(N)=O)c(C)c2c1=O	11.5	1.5	-6.0	5.3	-2.7
O=c1c(OCc2ccccc2)cccn1Cc1ccccc1	nt	1.9	nt	-8.8	nt
CC(=O)Nc1ccc2c(O)cc(S(=O)(=O)O)cc2c1	nt	7.9	nt	-1.3	nt
Cc1c(C)c2ccc(OC(C)C(=O)N[C@@H](Cc3c[nH]c4ccccc34)C(=O)O)c(C)c2oc1=O (stereo partly drawn)	-2.5	-0.2	-5.3	4.5	20.1
Cc1cc(-c2onc(C)c2C(=O)N/N=C/c2ccccc2)no1	28.5	-4.8	-4.5	2.4	0.8
SMILES	PHOSPHO1 inh	PABP1 MLLE inh	eIF4H inh	CRFBP-R2 block	PABP FP inh
Cc1ccc(-n2nnnc2SCC(=O)Nc2cccnc2Cl)cc1	-7.8	-69.9	0.7	53.4*	-0.8
CC(=Nc1ccccc1)C1=C(O)CSC1=O	-60.0	32.0	34.2*	9.0	51.5*
COC(=O)[C@H]1C[C@@]2(O)CN(S(=O)(=O)c3ccc(C)cc3)C[C@@]2(OC(=O)NCC2CCCCC2)C[C@H]1C(=O)OC	nt	11.3	nt	-15.9	nt
CCOC(=O)C1(C)/C(=N/Nc2cccc(Cl)c2)C(=O)C(=O)N1c1ccccc1 (stereo not drawn)	0.1	-3.0	5.2	7.0	10.1
O=[N+]([O-])c1cc(/C=N/N/C(=N/c2ccccn2)c2ccccn2)ccc1O	32.0	-40.2	11.6	64.0*	-2.3
COc1ccc(OC)c(-c2nnc3n2N=C(c2ccc(OC)c(OCC4CC4)c2)CS3)c1	nt	-58.0	nt	58.9*	nt
CC1(C(=O)NS(=O)(=O)c2ccccc2Cl)CCN1C(=O)C1CCCCC1 (stereo not drawn)	nt	-11.7	nt	nt	nt
COc1ccc(C(=O)Nc2cccc(C(=O)N3CCCCC3)c2)cc1	65.8*	-1.1	-5.4	-12.5	0.7
N#C/C(=N\Nc1cccc2ccccc12)c1nnc2n1CCCCC2	-30.7	0.5	85.5*	9.0	+
CCOC(=O)c1cnc(-c2ccccc2)nc1N1CC(C)OC(C)C1 (stereo not drawn)	56.2	-4.5	-3.4	-2.9	2.5
Cc1cccc(C)c1NC(=O)C(c1ccccc1)N1CCC(Cc2ccccc2)CC1 (stereo not drawn)	nt	2.0	nt	nt	nt
COC(=O)c1cncn1Cc1ccccc1	nt	-8.8	nt	2.2	nt
Cc1ccc(-c2cc[n+](Cc3ccccc3)cc2)cc1	40.8	-8.8	-1.6	18.5	2.5
NC(=S)C(c1ccccc1)c1ncc(C(F)(F)F)cc1Cl (stereo not drawn)	39.4	41.6*	-4.9	-14.8	3.0
Nc1nnnn1CC(=O)OCc1cccc(Br)c1	29.3	-15.3	-9.4	4.5	2.0
CC(C)c1nnc(NC(=O)CN2C(=O)c3ccccc3C2=O)s1	89.1*	0.5	-5.9	10.1	-3.9
O=C(O)c1cccc(S(=O)(=O)Nc2ccc3c(c2)OCO3)c1	-17.5	38.3*	6.6	-3.6	12.2
O=c1cc(O)n(-c2ccc(Cl)cc2)c(=S)[nH]1	81.6*	0.4	-1.6	26.0	-2.8
CCOC(=O)CNc1c(-c2ccc(O)cc2)nc2ccc(Cl)cn12	-117.2	-12.4	79.5*	3.3	30.5*
CC1(c2ccc(Cl)cc2)NC(=S)N2C1NC(=S)N2c1ccccc1 (stereo not drawn)	19.9	-64.2	-8.4	-15.0	0.2
COc1ccc(C(CC(=O)N2CCOCC2)c2c(OC)cc(OC)c3c(-c4ccccc4)cc(=O)oc23)cc1 (stereo not drawn)	13.3	1.6	93.0*	-4.5	51.6*
COc1ccc(CNC(=O)C2CCN(c3nnc(N4CCCC4=O)s3)CC2)cc1	12.3	3.5	90.4*	2.4	52.4*
CN1CCN(c2ncnc3c2ncn3[C@H]2CN(Cc3cccnc3)C[C@@H](CO)O2)CC1	nt	13.2	nt	nt	nt
CCCCNC(=O)C1(C)CCCCN1C(=O)c1c(C)noc1C (stereo not drawn)	nt	5.3	nt	nt	nt
O=C(C=C1SCCS1)/C=C/c1ccco1	-9.4	8.0	89.7*	-2.8	60.0*
SMILES	PHOSPHO1 inh	PABP1 MLLE inh	eIF4H inh	CRFBP-R2 block	PABP FP inh
CCCc1nnc(NC(=O)c2c(O)c3cccc4c3n(c2=O)CCC4)s1	-68.8	nt	95.9*	nt	+
COc1ccc(NC(=O)CSc2[nH]c(=O)cc(C)c2C#N)cc1OC	-7.0	1.5	-3.5	-11.8	7.5
C=CCNC(=S)N/N=C(\C)c1cccc(OC)c1	-1.0	39.8*	-6.8	-10.7	-4.2
N#Cc1cc2c(=O)n3ccccc3nc2n(Cc2ccco2)c1=NC(=O)c1ccco1	-6.2	41.1*	?	-34.6	7.9
O=C1CNC(c2ccccc2)C(c2ccccc2)N1 (stereo not drawn)	nt	5.1	nt	15.9	nt
O=C(Cn1cnc([N+](=O)[O-])n1)NC1CC1	68.5*	10.9	3.8	-3.6	10.9
